IL1B secr inh: inflammasome signaling inhibition, IL-1 beta readout; AID 743279; activity change, % at 57.5 µM; 4.7% of 360,000 active; THP-1 LPS/ATP IL-1B secretion, AlphaLISA, 16 h; active compounds read low; in the data active = activity change below about -50%; inconclusive = mostly about -30% to -49%
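THP-1 cells pretreated 1 hr with compounds (up to 57.5 uM final), then stimulated with LPS (250 ng/mL final) plus ATP (1.25 mM final); secreted IL-1B measured by AlphaLISA after 16 hr, decreased signal indicating inhibition.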
ELG1 DNA repair: blocks ELG1-dependent DNA repair in HEK293T cells; HEK293T ELG1-luciferase reporter, luminescence, 16 h; DNA damage induced by 5-fluorouridine; Potency, µM (highest dose often 46.1 µM), most hits filed as inhibitors; 2.3% of 330,000 active; AID 504467; note: nearly all actives have a fitted effect of over 55% in size
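In this reporter screen, reduction of luminescence relative to DMSO vehicle indicated activity. Compounds and 5-fluorouridine were added together to 2,000 cells per well, incubated for 16 hr at 37 °C, then developed with ONE-Glo.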
HT1080 IDH1KD tx: HT-1080 IDH1 knockdown cell toxicity (counter line); HT-1080 IDH1 knockdown viability, ATP luminescence, 48 h; Potency, µM (top dose mostly 46.1 µM), hits mostly cytotoxic; 2% of 360,000 active
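Assay cells: HT-1080 with IDH1 knockdown, 750 per well, RPMI/5% FBS. Exposure: 48 h at 37 °C following 2 h pre-incubation. Read: CellTiter-Glo luminescence; fitted concentration-response, curve class assigned.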
HT1080NT lethal: kills 2HG-producing HT-1080-NT fibrosarcoma cells. HT-1080-NT fibrosarcoma viability, CellTiter-Glo ATP luminescence, 48 h. Potency, µM (doses to about 46.1 µM), usual class: cytotoxic. 1.6% of 360,000 active;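 note: NT is the 2HG producing partner of a matched IDH1 knockdown line; nearly all actives have a fitted effect of over 55% in size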
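Viability by CellTiter-Glo luminescence after 48 h compound exposure at 37C of HT-1080-NT cells (750/well, RPMI, 5% FBS). % activity scaled between DMSO wells and medium-only wells, then curve-fitted and categorized by curve class.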
DT40 TDP1 no CPT: qHTS for Inhibitors of human tyrosyl-DNA phosphodiesterase 1 (TDP1): qHTS in cells in absence of CPT; Potency, µM (series often up to 46.2 µM), usual class: inhibitors; DT40 Tdp1-/- hTDP1 cells, no CPT, ATP luminescence, 48 h; 15% of 420,000 active; note: nearly all actives have a fitted effect of over 55% in size
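Seeded 400 DT40-hTDP1 cells/well (vehicle DMSO, no 20 nM CPT); pinned compounds; ≥48 hr at 37 °C; CellTiter-Glo luminescence as viability measure.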
TDP1 cell CPT: DT40-hTDP1 cell growth loss with CPT. 12% of 420,000 active. AID 686979. chicken DT40 Tdp1-/-;hTDP1 cells + 20 nM CPT, ATP luminescence, 48 h. Potency, µM (titrated, usually from 46.2 µM), usual class: inhibitors; note: nearly all actives have a fitted effect of over 55% in size
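Chicken DT40 Tdp1-/- cells stably complemented with human TDP1 were seeded at 400 cells/well in medium containing 20 nM camptothecin, exposed to pin-transferred compounds, and grown at 37 °C for at least 48 hr. Viability was read as ATP luminescence.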
Each line names hits and unclear results; the compound was inactive in the other large screens. Compounds with a hit are over-represented: about 19% of the library has one in this group of screens. Unless noted, calls come from the whole dose curve; as a rule, active = well fitted curve in the direction sought with a large enough effect; inconclusive = small, poorly fitted or top-dose-only effect, or another doubt; inactive = no such curve, though single readings can be large; an effect the other way counts as inactive or inconclusive.

O=C(CSc1nc2ccc(NC(=O)C3CCCCC3)cc2s1)NCC1CCCO1 (centres undefined)	ELG1 DNA repair 13µM, DT40 TDP1 no CPT inconclusive, TDP1 cell CPT inconclusive
Cc1ccc(Cl)cc1N1CCN(C(=O)Cc2csc(Nc3nc(=S)[nH]c4ccccc34)n2)CC1	DT40 TDP1 no CPT 15µM, TDP1 cell CPT 13µM
CCc1nnc(NC(=O)CSc2nnc(-c3ccccc3NC(=O)c3ccccc3)o2)s1	HT1080NT lethal 12.6µM
COc1ccc(/C=C\c2onc(C)c2S(=O)(=O)N2CCC(C(=O)Nc3ccc(C)c(F)c3)CC2)cc1	DT40 TDP1 no CPT 6.51µM, TDP1 cell CPT 5.17µM (no result: IL1B secr inh, ELG1 DNA repair, HT1080 IDH1KD tx, HT1080NT lethal)
O=c1c(O)cc(C2Oc3cc(O)cc(O)c3CC2O)cc2c(C3Oc4cc(O)cc(O)c4CC3O)cc(O)c(O)c12 (centres undefined)	DT40 TDP1 no CPT 3.26µM, TDP1 cell CPT 4.61µM (no result: IL1B secr inh, ELG1 DNA repair, HT1080 IDH1KD tx, HT1080NT lethal)
CSc1ncc(C(=O)Nc2ccccc2C(=O)c2ccccc2)c(C)n1	none (no result: IL1B secr inh, ELG1 DNA repair, HT1080 IDH1KD tx, HT1080NT lethal)
O=S(=O)(c1ccc2ncsc2c1)N1CCN(c2nc(-c3cccs3)nc3ccccc23)CC1	DT40 TDP1 no CPT inconclusive (no result: IL1B secr inh, ELG1 DNA repair)
COC(=O)c1ccc(/C=N/n2c(C)nc3ccccc3c2=O)cc1	DT40 TDP1 no CPT inconclusive
C[C@H]1CN[C@H](CCO)/C1=C\c1ccccc1	none (no result: ELG1 DNA repair)
C=CC(=O)Nc1ccc(N(C)c2ccnc(Nc3ccc(N4CCN(C)CC4)cc3)n2)cc1	IL1B secr inh -77.2, DT40 TDP1 no CPT 16.4µM, TDP1 cell CPT inconclusive
O=S(=O)(NCCc1csc2nc(-c3ccccc3)nn12)c1cccs1	DT40 TDP1 no CPT 16.4µM, TDP1 cell CPT inconclusive (no result: IL1B secr inh, ELG1 DNA repair, HT1080 IDH1KD tx, HT1080NT lethal)
COc1cc(OC)cc(-c2nc3nc(C)c(CCC(=O)Nc4ccc(Cl)cc4)c(C)n3n2)c1	none (no result: IL1B secr inh, ELG1 DNA repair, HT1080 IDH1KD tx, HT1080NT lethal)
CCOC(=O)N1CCN(C(=O)COC(=O)Cc2ccc(Cl)cc2)CC1	HT1080 IDH1KD tx inconclusive
COC(=O)C[C@H]1C[C@H]2c3cc(NC(=O)C4CCOCC4)ccc3O[C@H]2[C@@H](CO)O1	none (no result: ELG1 DNA repair)
CC(=O)COc1ccc2c(-c3cccc([N+](=O)[O-])c3)cc(=O)oc2c1	ELG1 DNA repair inconclusive, DT40 TDP1 no CPT 23.1µM, TDP1 cell CPT inconclusive
C=CCNC(=O)N1CCC(c2nc3ccccc3s2)CC1	ELG1 DNA repair inconclusive
COc1ccc(C2CC(=O)C=C(NCCC(C)C)C2)cc1 (centres undefined)	DT40 TDP1 no CPT 15µM, TDP1 cell CPT inconclusive
Cc1cc(C)nc(Nc2ccc(O)cc2)n1	none
COc1cccc(Sc2nc(N(C)C)ncc2S(=O)(=O)c2ccc(Cl)cc2)c1	DT40 TDP1 no CPT inconclusive, TDP1 cell CPT inconclusive (no result: IL1B secr inh, ELG1 DNA repair)
CC(NC(=O)C1CCN(Cc2ccccc2)CC1)c1cccc2ccccc12 (centres undefined)	HT1080 IDH1KD tx inconclusive, HT1080NT lethal inconclusive, DT40 TDP1 no CPT inconclusive, TDP1 cell CPT inconclusive (no result: ELG1 DNA repair)
CCN(C(=O)CSc1nc2n[nH]c(C)c2c(=N)n1-c1ccc(Cl)c(C)c1)c1cccc(C)c1	IL1B secr inh inconclusive, ELG1 DNA repair inconclusive, DT40 TDP1 no CPT 21µM, TDP1 cell CPT 18µM
Cc1c(C(=O)N2CCCc3ccccc32)oc2ccc(S(=O)(=O)N3CCOCC3)cc12	ELG1 DNA repair inconclusive, HT1080 IDH1KD tx inconclusive, HT1080NT lethal inconclusive, DT40 TDP1 no CPT 11µM, TDP1 cell CPT 14µM
CCOc1ccc(/C=C/[N+](=O)[O-])c2ccccc12	IL1B secr inh -101, ELG1 DNA repair inconclusive, HT1080 IDH1KD tx 13µM, HT1080NT lethal inconclusive, DT40 TDP1 no CPT 2.9µM, TDP1 cell CPT 2.9µM
CCCNc1nc(-c2ccccc2)c(C(=O)OCC)cc1C#N	HT1080 IDH1KD tx inconclusive, HT1080NT lethal inconclusive, DT40 TDP1 no CPT 2.9µM, TDP1 cell CPT 2.9µM
CCc1nc2ccc(C(=O)NCCCn3ccnc3)cn2c1N(C)Cc1ccc(OC)cc1	DT40 TDP1 no CPT 15µM, TDP1 cell CPT inconclusive (no result: ELG1 DNA repair)
O=C(COC(=O)Cc1ccc(Cl)cc1)NCc1cccs1	none
Cc1ccccc1N/C=C/C(=C(C#N)C#N)N(C)C	HT1080 IDH1KD tx inconclusive
O=C1Nc2ccc([N+](=O)[O-])cc2OC1CCN1CCN(Cc2ccccc2)CC1 (centres undefined)	HT1080NT lethal inconclusive, DT40 TDP1 no CPT inconclusive
CCCCOc1ccc(C)cc1CN(CCO)CCO	none

Screens: PubChem BioAssay, National Center for Advancing Translational Sciences (NCATS)
